Source: PubChem BioAssay (several laboratories)
The list is not random: actives were taken first. Their share in the collection is about 5.4%.
PHOSPHO1 block = inhibitors of human PHOSPHO1 phosphatase. recombinant PHOSPHO1, absorbance phosphatase assay. 1.1% of 290,000 active. inhibition, % at 13.3 µM. AID 1565; in the data active = inhibition above about 60%
A3G deaminase = blocks human APOBEC3G single-stranded DNA deamination; AID 493012; Q9HC16; 0.28% of 330,000 active; recombinant A3G, ssDNA deamination FAM/TAMRA fluorescence; inhibition, % at 20 µM;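 active = inhibition of at least 40% at 20 µM, with no more than 30% in the related APOBEC3A deaminase screen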
Target sequence (Q9HC16 whole entry, looked up): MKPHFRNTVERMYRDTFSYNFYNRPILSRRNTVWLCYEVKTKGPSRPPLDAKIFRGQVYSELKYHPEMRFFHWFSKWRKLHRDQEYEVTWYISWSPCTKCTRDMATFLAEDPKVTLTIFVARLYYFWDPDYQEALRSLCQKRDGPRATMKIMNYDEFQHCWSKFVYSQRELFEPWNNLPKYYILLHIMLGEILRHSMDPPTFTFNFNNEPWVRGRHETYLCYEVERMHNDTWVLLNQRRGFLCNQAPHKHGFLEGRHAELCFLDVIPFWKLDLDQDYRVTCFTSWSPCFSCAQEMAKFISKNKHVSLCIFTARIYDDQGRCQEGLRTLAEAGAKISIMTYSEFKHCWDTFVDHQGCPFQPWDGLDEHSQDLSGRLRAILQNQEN
A3A deaminase = human APOBEC3A DNA deaminase inhibition; recombinant A3A, FAM/TAMRA ssDNA deamination fluorescence; inhibition, % at 20 µM; 0.41% of 330,000 active; AID 493011;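 active = at least 40% inhibition at 20 µM here, with at most 30% in a related deaminase screen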
aDG glyco act = alpha-DG glycosylation activation. activation, % at 10 µM. 0.22% of 360,000 active. Pro5-aDG cells, alpha-DG glycosylation AlphaScreen (IIH6); 0% Pro5, 100% B10-LARGE cell signal. AID 624168;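 active = activation of at least 8% versus controls, or a plate z-score of at least 8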;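 also: Pro5 are CHO cells carrying HIG-tagged alpha-DG that lacks glycosylation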
rCAG binder = binds r(CAG) RNA repeats; r(CAG) RNA repeat, TO-PRO-1 dye displacement fluorescence; inhibition, % at 3 µM; 1.3% of 370,000 active;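 active = inhibition above the plate cutoff, the mean of all test compounds on that plate plus 3 SD, cut at about 35% in these data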;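 also: higher means more dye released from RNA so lower well fluorescence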
ALR H2O2 inh = blocks human ALR sulfhydryl oxidase activity; purified ALR, DTT oxidation, H2O2 HRP-luminol luminescence; inhibition, % (concentration not given with the values); 3.8% of 290,000 active;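 active = mean replicate inhibition above about 79%, with every replicate also reaching it, limit read from the data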
Target sequence (P55789 whole entry, looked up): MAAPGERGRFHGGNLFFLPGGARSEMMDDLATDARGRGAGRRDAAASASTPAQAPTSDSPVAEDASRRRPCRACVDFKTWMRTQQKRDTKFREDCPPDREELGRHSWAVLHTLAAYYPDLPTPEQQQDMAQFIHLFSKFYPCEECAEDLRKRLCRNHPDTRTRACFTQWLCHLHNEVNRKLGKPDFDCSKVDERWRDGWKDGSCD
Large screens that a line does not name were inactive.

CC(C)c1ccc(/C=C2\SC(=O)N(CC(=O)NCCCn3ccnc3)C2=O)cc1	ALR H2O2 inh 98.7
O=C(Nc1ccccc1N1CCCCC1)c1ccco1	ALR H2O2 inh 97
CCN1CCCc2cc(CN(CCN3CCOCC3)C(=S)Nc3ccccc3OC)ccc21	ALR H2O2 inh 98.7
N#Cc1ccc(C(=O)OCC(=O)Nc2ccc(N3CCOCC3)cc2)cc1	none
CCOC(=O)[C@@]12CN(C(=O)OC(C)(C)C)CC=C1N(Cc1ccc(OC)cc1)C(=O)[C@H]2CC(=O)N1CCCCC1	none (no result: PHOSPHO1 block, A3G deaminase, A3A deaminase, aDG glyco act, ALR H2O2 inh)
OC[C@@H]1CN(Cc2ccccc2)C[C@H](n2ccc3c(N4CCCC4)ncnc32)O1	none (no result: PHOSPHO1 block, A3G deaminase, A3A deaminase, ALR H2O2 inh)
C[C@@H]1O[C@@H](OC2C(O)C(OCCc3ccc(O)c(O)c3)OC(CO)C2OC(=O)/C=C/c2ccc(O)c(O)c2)[C@H](O)[C@H](O)[C@H]1O (some centres not stated)	ALR H2O2 inh 99.0 (no result: PHOSPHO1 block, aDG glyco act, rCAG binder)
NC(=O)c1c(NC(=O)c2ccc(N3C(=O)CCC3=O)cc2)sc2c1CCCC2	ALR H2O2 inh 93.1 (no result: PHOSPHO1 block)
Cc1ccc(N(C(=O)Cn2nnc(-c3ccccc3F)n2)C(C(=O)NC2CCCC2)c2ccncc2)cc1 (configuration not stated)	none
CC(=O)N1CCN(c2ccc(N3CCN(Cc4ccccc4)[C@H](C)C3)c(C)c2)[C@@H](C)C1	none (no result: PHOSPHO1 block, A3G deaminase, A3A deaminase, aDG glyco act, ALR H2O2 inh)
Cc1ccc(NC2CCCN(C(=O)c3cnsn3)C2)cc1C (configuration not stated)	ALR H2O2 inh 98.8
Nc1ccc(Nc2ccc([N+](=O)[O-])cc2[N+](=O)[O-])cc1	ALR H2O2 inh 98
CCOc1ccc(N2C(=O)CSC23CCCCC3)cc1	none
COc1cc(-c2c(C#N)c(N)nc3[nH]c(=S)[nH]c(=O)c23)ccc1O	ALR H2O2 inh 99
O=C(Cn1cc2c(n1)CCCC2)NCc1cccnc1	none
O=C(CSc1nnc(-c2ccc(OC(F)F)cc2)o1)NC(=O)NCc1ccco1	PHOSPHO1 block 74
C=CCSc1nnc(NC(=O)c2nc(SCC)ncc2Cl)s1	none (no result: rCAG binder)
CCN(CCCNC(=O)CCCN1C(=O)COc2ccc(C)cc21)c1cccc(C)c1	ALR H2O2 inh 98.1
CCCCn1c(NC(=O)CC)c(C#N)c2nc3ccccc3nc21	none
COc1cccc(Nc2nc(-c3sc(N)nc3C)cs2)c1	PHOSPHO1 block 65.8
CC1=CC(=O)C=C(C)C1=NOC(=O)/C=C\c1ccccc1	ALR H2O2 inh 98.1
Cc1cccc(-c2nc3sc(C)cc3c(=O)o2)c1	ALR H2O2 inh 97
CCOC(=O)c1c(-c2ccc(OC)cc2)csc1NC(=O)CSc1nnc(C)c(=O)[nH]1	rCAG binder 63.0
O=C(Cc1ccc(NC(=O)C2CCN(C(=O)C3CCCC3)CC2)cc1)Nc1cccc(C(=O)N2CCCC2)c1	none (no result: PHOSPHO1 block, A3G deaminase, A3A deaminase, aDG glyco act, ALR H2O2 inh)
CCCOc1ccc2nc(C)c(CCC)c(SC(=N)N)c2c1	PHOSPHO1 block 66.8
COc1ccc2[nH]c3c(=O)n(CCCCC(=O)NCCN4CCCC4)c(=S)[nH]c3c2c1	PHOSPHO1 block 102, ALR H2O2 inh inconclusive
O=S(=O)(c1ccc(Cl)cc1)c1cc(O)ccc1O	ALR H2O2 inh 99.2
Cc1cccc(N2CCN(C(=O)Cn3nc(C)n4cccc4c3=O)CC2C)c1 (configuration not stated)	ALR H2O2 inh 91.2
O=C(C(=O)N1CCC(CNS(=O)(=O)c2ccc(F)cc2)CC1)c1cccs1	none (no result: PHOSPHO1 block, A3G deaminase, A3A deaminase, aDG glyco act, ALR H2O2 inh)
Cn1cnc2cc(NCc3ccc(Cl)cc3)ccc21	ALR H2O2 inh 94.3
COc1ccc2[nH]c3c(=O)n(CCCCC(=O)N4CCC(C(N)=O)CC4)c(=S)[nH]c3c2c1	PHOSPHO1 block 104 (no result: rCAG binder)
CCOCCn1c(N2CCN(c3ccc(OC)cc3)CC2)nc2c1c(=O)n(C)c(=O)n2C	ALR H2O2 inh 91
COc1ccc(OCc2nnc3n2N=C(c2ccc(Br)cc2)CS3)cc1	none
O=C(CSc1nnc(-c2ccc(O)cc2)n1Cc1ccco1)c1cccs1	ALR H2O2 inh 99
CC1CN(S(=O)(=O)c2cccc(C(=O)Nc3ccc(N4CCCCC4)cc3)c2)CC(C)O1 (configuration not stated)	none (no result: PHOSPHO1 block, A3G deaminase, A3A deaminase, ALR H2O2 inh)
Cc1cc(C)cc(N(CC(=O)NC2CCC(C)CC2)S(=O)(=O)c2ccc(C(C)(C)C)cc2)c1 (configuration not stated)	none (no result: PHOSPHO1 block, A3G deaminase, A3A deaminase, aDG glyco act, ALR H2O2 inh)
C[C@H]1C2CC(OC(=O)Nc3cccc(F)c3)C(C2)[C@H]2CCCCN21 (some centres not stated)	none (no result: PHOSPHO1 block, A3G deaminase, A3A deaminase, aDG glyco act, ALR H2O2 inh)
Oc1ccc(/C=N/Nc2cc(N3CCCC3)nc(N3CCCC3)n2)cc1O	rCAG binder 40, ALR H2O2 inh 90
Cc1[nH]c2ccccc2c1C(=O)C(C)OC(=O)c1ccc(Cl)nc1 (configuration not stated)	none (no result: PHOSPHO1 block, ALR H2O2 inh)
CCOc1ccc(/C=N/NC(=O)C(OC)c2ccccc2)cc1 (configuration not stated)	none
Cc1ccccc1CN1CCCCC(NC(=O)c2ccccc2C(F)(F)F)C1=O (configuration not stated)	none (no result: PHOSPHO1 block, A3G deaminase, A3A deaminase, aDG glyco act, ALR H2O2 inh)
O=C(NC(=S)Nc1ccccc1[N+](=O)[O-])c1ccccc1	none
Cc1cc2nc(/N=C(\N)NC(=O)N3c4ccccc4Sc4ccccc43)nc(C)c2cc1C	ALR H2O2 inh 92 (no result: A3G deaminase, A3A deaminase)
Cc1ccc(S(=O)(=O)N(C)c2cccc3c2S(=O)(=O)N([C@H](C)c2ccccc2)C[C@@H](COCc2ccccc2)O3)cc1	none (no result: PHOSPHO1 block, A3G deaminase, A3A deaminase, aDG glyco act, ALR H2O2 inh)
Cc1ccc(N(C(=O)Cn2nnc(-c3cccs3)n2)C(C(=O)NC2CCCC2)c2ccncc2)cc1 (configuration not stated)	PHOSPHO1 block 60
O=C(Nc1ccccc1O)c1cc(S(=O)(=O)N2CCOCC2)c(Cl)cc1Cl	ALR H2O2 inh 90
CCCCCCCCN1CN2Cc3cc(OC)ccc3C2CS1(=O)=O (configuration not stated)	none (no result: PHOSPHO1 block, A3G deaminase, A3A deaminase, aDG glyco act, ALR H2O2 inh)
CC1CC(C)CN(CCCNC(=O)C2CCN(c3ncnc4c3sc3cccc(F)c34)CC2)C1 (configuration not stated)	none (no result: aDG glyco act, rCAG binder)
Cc1ccc(C(=O)N/C(N)=N/c2nc3ccccc3o2)cc1	none
C=CCSC1=C(C#N)C(c2ccccc2OCC)C(C#N)C(=O)N1 (configuration not stated)	PHOSPHO1 block 89
CCCC[C@@H]1CCCO[C@@](C(=O)NCc2ccc(C)o2)(C(F)(F)F)C1	ALR H2O2 inh 90 (no result: PHOSPHO1 block)
COc1cccc(N2CCN(c3ccc4nnc(CCC(=O)Nc5ccc(F)cc5F)n4n3)CC2)c1	none
COC(=O)[C@]12C[C@H](CC(=O)N3CCN(C(=O)c4ccco4)CC3)C(=O)N(Cc3cccc4ccccc34)C1=C[C@H](COCc1ccccc1)O[C@@H]2C	none (no result: PHOSPHO1 block, A3G deaminase, A3A deaminase, aDG glyco act, ALR H2O2 inh)
O=C(NN1C(=O)/C(=C/c2ccc(O)c(O)c2)SC1=S)c1ccccc1	ALR H2O2 inh 99
CN(C)c1ccc(N2CN=C3SCC(=O)N3C2)cc1	ALR H2O2 inh 99
N#C/C(=C\c1cccnc1)C(=O)Nc1ccc(Cl)cc1	ALR H2O2 inh 98
O=S1(=O)c2c(cccc2N2CC[C@@H](O)C2)O[C@@H]2CCN1C2	none (no result: PHOSPHO1 block, A3G deaminase, A3A deaminase, aDG glyco act, ALR H2O2 inh)
Cc1ccc(C2NC(=S)N3C(c4ccc(C)cc4)NC(=S)N23)cc1 (configuration not stated)	none (no result: PHOSPHO1 block, A3G deaminase, A3A deaminase, ALR H2O2 inh)
COc1cccc(C(=O)N(Cc2ccc(N(C)C)cc2)C2CCS(=O)(=O)C2)c1 (configuration not stated)	ALR H2O2 inh 88
CCSc1nc(-c2ccccc2)c(C#N)c(=O)[nH]1	none
